In the library only some 11% were active in any assay of this set; here they are far more common.
HEK cytotox: kills HEK 293 cells. HEK 293 viability, ATP luminescence (CellTiter-Glo), 48-72 h. 94,000 tested, 6.6% active. Potency, µM (doses to about 115 µM), inactives show at the top dose activity change, negative = cytotoxicity, most hits filed as inhibitors; further: nearly all actives have a fitted effect of over 60% in size
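Luminescence from cellular ATP, measured with CellTiter-Glo, indicates HEK 293 viability. Cells plated at 250 cells/well are treated with compound for 48 or 72 hr at 37 degree Celsius before reagent addition.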
NIH3T3 tox: cytotoxic compounds in NIH 3T3 cells | NIH 3T3 viability, CellTiter-Glo ATP luminescence, 48-72 h | Potency, µM (highest dose often 96.7 µM), without a hit: at the highest dose activity change, negative = cytotoxicity, hits mostly inhibitors | 94,000 tested, 4.3% active; further: nearly all actives have a fitted effect of over 55% in size
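Cytotoxicity is measured as loss of cellular ATP: NIH 3T3 cells (400/well) are exposed to compound for 48 or 72 hr at 37 °C, then CellTiter-Glo luminescence is imaged after 10 min at room temperature.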
FLuc inh: Photinus pyralis luciferase inhibition | P08659 | purified P. pyralis luciferase, luminescence, biochemical | Potency, µM (highest dose often 115 µM), actives largely listed as inhibitors | 76,000 tested, 2.5% active | AID 1347043; further: nearly all actives have a fitted effect of over 65% in size
Target sequence (P08659 whole entry, looked up): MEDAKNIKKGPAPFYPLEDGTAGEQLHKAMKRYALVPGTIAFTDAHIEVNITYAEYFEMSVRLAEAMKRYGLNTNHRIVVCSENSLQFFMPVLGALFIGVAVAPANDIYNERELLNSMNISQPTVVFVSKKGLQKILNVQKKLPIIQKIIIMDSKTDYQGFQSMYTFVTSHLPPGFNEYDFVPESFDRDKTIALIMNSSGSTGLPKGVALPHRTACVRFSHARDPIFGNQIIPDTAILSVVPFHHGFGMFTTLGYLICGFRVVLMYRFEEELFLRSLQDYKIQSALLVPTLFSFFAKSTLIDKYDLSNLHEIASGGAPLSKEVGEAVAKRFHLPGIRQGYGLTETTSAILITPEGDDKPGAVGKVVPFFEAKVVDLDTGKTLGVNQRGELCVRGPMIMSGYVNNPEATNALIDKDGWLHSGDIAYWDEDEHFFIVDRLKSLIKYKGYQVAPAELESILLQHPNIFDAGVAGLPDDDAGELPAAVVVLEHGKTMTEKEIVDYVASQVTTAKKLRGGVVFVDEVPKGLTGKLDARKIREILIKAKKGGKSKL
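Cell-free enzyme assay, 10nM P. pyralis luciferase, luciferin and ATP each at 10uM. Inhibition profiled over a 6-point titration, read as luminescence.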
NPR1 antag: human Npr1 receptor antagonism | P16066 | HEK293 hNpr1 GloSensor cGMP, ANP-stimulated luminescence | Potency, µM (doses to about 46.3 µM), for inactives: at the top dose activity change, negative = inhibition, most hits filed as inhibitors | 76,000 tested, 1.6% active; calls by dose curve; further: nearly all actives have a fitted effect of over 60% in size
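HEK293 cells stably expressing human Npr1 and cGMP GloSensor pGS-40F, loaded 2 h with 2% GloSensor reagent, given compound 30 min at room temperature. Luminescence read before and 20 min after 0.1 nM hNppA.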
Starred values were filed as active, the others as inactive; [ ] = remark or other dose. Unless noted, the call rests on the fitted dose curve; in most records, active means well fitted curve in the direction sought with a large enough effect; inconclusive means small, poorly fitted or top-dose-only effect, or another doubt; inactive means no such curve, though single readings can be large; an effect the other way counts as inactive or inconclusive. On the % scale 0 is the no-effect control and ±100 the full control effect; potency means the concentration at half of the fitted maximal effect.

Results for O=C(c1csc(Cc2ccccc2)n1)N1Cc2ccccc2C(O)C1 (centres undefined) ?
HEK cytotox: inconclusive; NIH3T3 tox: inconclusive; FLuc inh: 40µM*; NPR1 antag: 0%

Results for COc1ccc(C(=O)Nc2nc3c(s2)C[C@@H]2[C@](C)(CO)[C@H](O)CC[C@@]2(C)[C@@H]3CC(=O)N(C)Cc2ccccc2)cc1 ?
HEK cytotox: inconclusive; NIH3T3 tox: inconclusive; FLuc inh: inactive; NPR1 antag: -15%

How did O=C1COc2ccc(-c3ccncc3)nc2CN1Cc1ccccc1 do in these assays?
HEK cytotox: inconclusive; NIH3T3 tox: inconclusive; FLuc inh: inactive; NPR1 antag: -17%[70.6 µM]

How did Cc1cc(C)cc(-c2ccc(CN3CCCC(NC(=O)N(C)C)C3)cc2)c1 (centres undefined) do in these assays?
HEK cytotox: 32µM*; NIH3T3 tox: inconclusive

How did CC(=O)N1CC2(CCN(Cc3cccc(C(N)=O)c3)CC2)Cc2ccccc21 do in these assays?
HEK cytotox: -16%; NIH3T3 tox: -11%

Results for O=C(NCCC1=CCCCC1)c1ccc(Cn2ccn3nc4c(c3c2=O)CCCC4)cc1 ?
HEK cytotox: 40µM*; NIH3T3 tox: inconclusive; FLuc inh: inactive; NPR1 antag: -22%

How did CC1=C[C@@H](CNCc2ccc(F)cc2)[C@H](C(C)C)C[C@H]1Cc1nnc(C)o1 do in these assays?
HEK cytotox: inconclusive; NIH3T3 tox: inconclusive; FLuc inh: inactive; NPR1 antag: -13%[70.6 µM]

What do the screens show for `CN1C(=O)CCCCC1C(=O)NCc1ccc(F)cc1` (centres undefined)?
HEK cytotox: 12%; NIH3T3 tox: inactive; FLuc inh: inactive; NPR1 antag: -2%

How did COCCn1cnc2ccc(-c3ccc(F)c(Cl)c3)nc2c1=O do in these assays?
HEK cytotox: -28%[172 µM]; NIH3T3 tox: inconclusive; FLuc inh: inactive; NPR1 antag: -2%[70.6 µM]

Results for O=C(NCc1ccncc1)[C@@H]1C[C@@H](c2ccc(F)cc2)N(Cc2ccccc2)C1 ?
HEK cytotox: inconclusive; NIH3T3 tox: -16%[138 µM]; FLuc inh: inactive; NPR1 antag: 2%[70.6 µM]

Results for COc1ccc(F)cc1-c1cccc(C(=O)NCCNC(=O)Nc2ccc(Cl)cc2)c1 ?
HEK cytotox: inconclusive; NIH3T3 tox: 32µM*

What do the screens show for `CC1=C[C@@H](CO)[C@H](C(C)C)C[C@H]1Cc1nnc(-c2ccc(N(C)C)cc2)o1`?
HEK cytotox: inconclusive; NIH3T3 tox: 89µM*; FLuc inh: inconclusive; NPR1 antag: -28%[70.6 µM]

How did CC1=C[C@@H](CNCc2ccc(F)cc2)[C@H](C(C)C)C[C@H]1Cc1nnc(-c2cncn2C)o1 do in these assays?
HEK cytotox: 45µM*; NIH3T3 tox: inconclusive; FLuc inh: inactive; NPR1 antag: -4%[70.6 µM]

How did CCc1ccc(NC(=O)Cn2c(-c3ccccc3)nc(C)c(CCO)c2=O)cc1 do in these assays?
HEK cytotox: 40µM*; NIH3T3 tox: 40µM*; FLuc inh: inactive; NPR1 antag: -25%

What do the screens show for `Cc1cc(OC2CN(Cc3ccc(F)cc3)C2)ccc1F`?
HEK cytotox: 79µM*; NIH3T3 tox: inconclusive; FLuc inh: inactive; NPR1 antag: 14%[70.6 µM]

What do the screens show for `O=C(c1ccc(Cl)nc1)N1CCC(C(=O)N2CCC(c3nc4ncccc4[nH]3)CC2)C1` (centres undefined)?
HEK cytotox: -8%; NIH3T3 tox: -21%

What do the screens show for `Cc1cccc(CC(=O)N2CCC3(CC2)CC(O)CCO3)c1` (centres undefined)?
HEK cytotox: -22%; NIH3T3 tox: -4%; FLuc inh: inactive; NPR1 antag: 5%

Results for COC(=O)CNC(=O)C1CCCN1C(=O)c1cccc(-c2cccc(OC)c2)c1 (centres undefined) ?
HEK cytotox: 45µM*; NIH3T3 tox: inconclusive

How did O=C(Cc1ccccc1F)N1CCC(CCOc2ccccc2)C1 (centres undefined) do in these assays?
HEK cytotox: inconclusive; NIH3T3 tox: inconclusive; FLuc inh: inactive; NPR1 antag: -20%

What do the screens show for `COc1cccc(-c2noc(-c3ccc(-c4ccc(O)cc4)nc3)n2)c1OC`?
HEK cytotox: inconclusive; NIH3T3 tox: 45µM*; FLuc inh: inconclusive; NPR1 antag: -1%

How did O=C(c1ccc(-c2ncc3cnc(C4=CCOCC4)cn23)cc1)N1CCc2ccccc2C1 do in these assays?
HEK cytotox: 79µM*; NIH3T3 tox: inconclusive; FLuc inh: inactive; NPR1 antag: -25%[70.6 µM]

How did CCN1c2cc(C(=O)Nc3ccc(Oc4ccccc4)cc3)ccc2C(=O)N2CCCCC21 (centres undefined) do in these assays?
HEK cytotox: inconclusive; NIH3T3 tox: 32µM*; FLuc inh: inactive; NPR1 antag: -9%
